This note sets out measurements from PubChem BioAssay.

SMILES strings stand for the structures. Results with a measured potency or affinity are listed apart. A number with no mark means an inactive call. No rule for the calls is given here.

This experiment in a line: A2780 cell killing – plate reader, dry powder samples, cytotoxicity control, dose response (AID 743046).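 Also: 0% = neutral control wells and -100% = cytotoxic reference compound.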 To be noted: A2780 ovarian cancer cytotoxicity; series mostly up to 35 µM; activity change, negative = cytotoxicity: at the top concentration.
Turning to `C[C@@H]1CN([C@H](C)CO)C(=O)c2cc(NC(=O)Nc3ccc(F)cc3)ccc2O[C@@H](C)CCCCO[C@H]1CN(C)C(=O)NC1CCCCC1`, the “activity change, negative = cytotoxicity” value is 28.6%.
In the case of `Cc1ccc(S(=O)(=O)Nc2ccc3c(c2)C(=O)N([C@H](C)CO)C[C@@H](C)[C@H](CN(C)Cc2ccc(Cl)c(Cl)c2)OCCCC[C@H](C)O3)cc1`, the “activity change, negative = cytotoxicity” value was 19.7%.
The figure for `COc1ccc(S(=O)(=O)Nc2ccc3c(c2)CC(=O)N([C@@H](C)CO)C[C@@H](C)[C@H](CN(C)Cc2ccc(C(F)(F)F)cc2)O3)cc1` is 8.07%; for `C[C@@H]1CCCCO[C@@H](CN(C)C(=O)c2ccccc2)[C@H](C)CN([C@H](C)CO)C(=O)c2cc(NC(=O)Nc3ccc(C(F)(F)F)cc3)ccc2O1` it is -11.7%; for `O=C(Cc1ccccc1)N1CC[C@H]2[C@H](CO)Nc3ccc(C4=CCCCC4)cc3[C@H]21` it is 21.7%.
The figure for `C[C@@H]1CCCCO[C@H](CN(C)CC2CCCCC2)[C@H](C)CN([C@@H](C)CO)C(=O)c2cc(NC(=O)Nc3ccccc3)ccc2O1` is 18.9%; for `C[C@@H]1CN([C@H](C)CO)C(=O)c2cc(NC(=O)Nc3ccc(C(F)(F)F)cc3)ccc2O[C@@H](C)CCCCO[C@H]1CN(C)C(=O)NC1CCCCC1` it is -34.4%.
`C[C@H]1CN([C@@H](C)CO)S(=O)(=O)c2ccc(C#Cc3ccc(F)cc3)cc2O[C@@H]1CN(C)C(=O)NC1CCCCC1`: the “activity change, negative = cytotoxicity” value is -6.02%.
For `C[C@@H](O)C#Cc1ccc2c(c1)O[C@H](CN(C)Cc1ccc(-c3ccccc3)cc1)[C@@H](C)CN([C@@H](C)CO)S2(=O)=O` the value was -0.916%; for `C[C@H]1CCCCO[C@H](CN(C)S(=O)(=O)c2ccc(F)cc2)[C@@H](C)CN([C@@H](C)CO)C(=O)c2cc(NS(=O)(=O)c3ccc(Cl)cc3)ccc2O1`, -0.449%; for `C[C@@H]1CN([C@H](C)CO)C(=O)c2cc(NC(=O)Nc3ccc(C(F)(F)F)cc3)ccc2O[C@@H](C)CCCCO[C@H]1CN(C)S(=O)(=O)c1ccc(Cl)cc1`, 11.4%.
Regarding `C[C@@H]1CN([C@H](C)CO)C(=O)c2cc(NS(=O)(=O)c3ccccc3)ccc2O[C@@H](C)CCCCO[C@@H]1CN(C)CC1CCCCC1`, the “activity change, negative = cytotoxicity” value is 8.6%.
Turning to `C[C@@H]1CN([C@H](C)CO)C(=O)c2cc(NC(=O)Nc3ccc(C(F)(F)F)cc3)ccc2O[C@@H](C)CCCCO[C@H]1CN(C)S(=O)(=O)c1ccccc1`, the “activity change, negative = cytotoxicity” value was 3.5% [at 30 µM].
The figure for `C[C@@H]1CN([C@@H](C)CO)C(=O)c2cc(NS(=O)(=O)c3cccs3)ccc2O[C@@H](C)CCCCO[C@H]1CN(C)Cc1ccc(C(F)(F)F)cc1` is -22.4%; for `C[C@@H]1CCCCO[C@@H](CN(C)C(=O)Nc2ccc(C(F)(F)F)cc2)[C@H](C)CN([C@H](C)CO)C(=O)c2cc(NS(=O)(=O)c3ccc(F)cc3)ccc2O1` it is -0.58%.
The figure for `Cc1ccc(S(=O)(=O)N(C)C[C@H]2Oc3cc(C#Cc4ccncc4)ccc3S(=O)(=O)N([C@H](C)CO)C[C@H]2C)cc1` is -1.45%; for `C[C@@H]1CN([C@H](C)CO)C(=O)c2cc(NC(=O)Nc3ccccc3)ccc2O[C@@H](C)CCCCO[C@H]1CN(C)C(=O)Nc1ccc(C(F)(F)F)cc1` it is -8.84%; for `O=C(Nc1ccc(C(F)(F)F)cc1)Nc1ccc2c(c1)[C@@H]1C[C@H](CC(=O)N3CCc4ccccc4C3)O[C@H](CO)[C@@H]1O2` it is 47.3% [at 30 µM].
The figure for `CC(C)CC1NC(=S)N(Cc2ccccc2)C1=O` (stereo unspecified) is 22.9% [at 50 µM]; for `C[C@H](CO)N1C[C@H](C)[C@H](CN(C)Cc2ccc(C(F)(F)F)cc2)OCCCC[C@H](C)Oc2ccc(NC(=O)NC3CCCCC3)cc2C1=O` it is -1.81%; for `C[C@@H]1CN([C@H](C)CO)C(=O)c2cc(NC(=O)c3ccccc3)ccc2O[C@@H](C)CCCCO[C@@H]1CN(C)Cc1ccc(C(F)(F)F)cc1` it is -22.2%.
`COc1ccccc1C(=O)Nc1ccc2c(c1)C(=O)N(C)[C@@H]1CC[C@@H](CC(=O)NCc3ccc(Cl)c(Cl)c3)O[C@H]1CO2`: the “activity change, negative = cytotoxicity” value is 4.44%.
For `C[C@@H]1CN([C@H](C)CO)S(=O)(=O)c2ccc(C#CC3CCCC3)cc2O[C@H]1CN(C)Cc1cccnc1` the value was 15.6%; for `C[C@H]1CN([C@@H](C)CO)C(=O)Cc2cc(NC(=O)NC3CCCCC3)ccc2O[C@H]1CN(C)Cc1ccc(-c2ccccc2)cc1`, -13.4%; for `C[C@H](CO)N1C[C@H](C)[C@H](CN(C)Cc2ccc(C(F)(F)F)cc2)OCCCC[C@H](C)Oc2ccc(NS(=O)(=O)c3ccc(F)cc3)cc2C1=O`, -9.16%.
The figure for `COc1ccc(-c2ccc3c(c2)[C@@H]2[C@@H](CCN2S(=O)(=O)c2ccc(OC)cc2)[C@@H](CO)N3C)cc1` is -13.1%.
